Bioassay records (PubChem)
PrPC TRFRET – reduces human prion protein on the cell surface; 370,000 compounds, 0.43% hits; AID 720596; cell surface PrPC, TR-FRET read-out; P04156; inhibition, % at 13.8 µM; in the data active = inhibition above about 24%
PfHsp40 rescue – compounds rescuing yeast from Plasmodium falciparum HSP40 toxicity | S. cerevisiae expressing PfHsp40, growth rescue, ATP luminescence | growth rescue, % at 12.5 µM | 340,000 compounds, 0.68% hits | AID 504582; in the data active = growth rescue above about 28%, passing the limit was not always enough; inconclusive = no clear call, values can overlap the other calls;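 note: yeast W303a lacking pdr1 and pdr3 grown in galactose medium; growth measured after three days at 30 °C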
SARS 3CLpro inh-1 – SARS-CoV 3CLpro protease inhibition. recombinant SARS-CoV 3CLpro, quenched FRET peptide cleavage. AID 1706. inhibition, % at 6 µM. P0C6X7. 290,000 compounds, 0.14% hits; in the data active = inhibition above about 12%
Vc quorum ag – induces V. cholerae light production without autoinducers; V. cholerae BH1578 lux reporter, luminescence, 6 h; activation, % at 18.7 µM; 350,000 compounds, 0.16% hits; AID 588436; in the data active = activation mostly above about 9.7%, no sharp cut-off; inconclusive = no clear call, values can overlap the other calls; inactive = mostly below about 3.7%
PriA SSB inh – K. pneumoniae PriA-SSBct interaction inhibition; AID 1272365; 430,000 compounds, 0.6% hits; AlphaScreen SSBct-PriA binding, biotinylated peptide; inhibition, % at 33 µM; in the data active = inhibition mostly above about 37%, no sharp cut-off; inactive = mostly below about 20%
PrP 5UTR inh – suppresses PrP 5' UTR mRNA reporter expression; 340,000 compounds, 0.35% hits; AID 488862; cell-based PrP 5' UTR mRNA reporter, plate reader; inhibition, % (no concentration beside the values); in the data active = inhibition above about 52%
SARS 3CLpro inh-2 – SARS 3CLpro inhibition, confirmation assay; shares compounds with SARS 3CLpro inh-1; QFRET protease activity assay; inhibition, % at 6 µM; 380 compounds, 36% hits; AID 1879; in the data active = inhibition above about 13%
Hits are given with their value; 0 = inactive; ? = inconclusive; - = no result shown. This is a sample that favours compounds with a hit; in the whole collection about 1.6% have one here.

SMILES | PrPC TRFRET | PfHsp40 rescue | SARS 3CLpro inh-1 | Vc quorum ag | PriA SSB inh | PrP 5UTR inh | SARS 3CLpro inh-2
Cc1cc(C(=O)N(Cc2ccco2)c2nc3c(F)cccc3s2)no1 | - | - | - | - | 0 | - | -
COC(=O)c1c(NC(=O)c2cccc(N3C(=O)CCC3=O)c2)sc2c1CCN(C(=O)OC)C2 | - | - | - | - | 0 | - | -
O=C1CC(N2CCN(C/C=C/c3ccccc3)CC2)C(=O)N1Cc1cccs1 (stereo unspecified) | 0 | 0 | 16.2 | 0 | 0 | 0 | 0
O=C(Nc1nc(-c2cccc([N+](=O)[O-])c2)cs1)c1cccc([N+](=O)[O-])c1C(=O)O | 0 | 0 | 17 | 0 | 0 | 0 | 0
CC(C)(C)OC(=O)NCCC(=O)Oc1ccc2ccc(=O)oc2c1 | - | 0 | 29 | 0 | 0 | 0 | 59
Cn1nc(-c2ccc(Cl)cc2)nc2c(=O)n(C)c(=O)nc1-2 | - | - | 18.1 | 0 | - | 0 | 48.3
CC(=O)n1cc(N(C(=O)CCl)c2ccc(Cl)cc2)c2ccccc21 | - | - | 13 | 0 | 0 | - | 35
CCSc1nc(NC(C)C)c2cnn(CCNC(=O)c3c(-c4ccccc4Cl)noc3C)c2n1 | - | - | - | - | 0 | - | -
CCCCCn1c(CN2CCN(Cc3ccccc3)CC2)nc2c1c(=O)[nH]c(=O)n2C | 0 | 0 | 12.6 | 0 | 0 | 0 | 0
CCOc1ccc(-c2ccc(=O)n(CCNC(=O)Cc3ccc(Br)cc3)n2)cc1 | - | - | - | - | 0 | - | -
O=C1CC(C(=O)N2CCN(c3ccc(F)cc3)CC2)CN1CCc1ccccc1 (stereo unspecified) | 0 | 0 | 0 | 0 | 0 | 0 | -
Cc1ccc(CNC(=O)CSc2n[nH]c(=O)c3cc(-c4ccco4)nn23)cc1 | - | - | - | - | 0 | - | -
CC(C)Oc1ccc(/C=N/NC(=O)c2nnn(-c3nonc3N)c2CN(C)c2ccccc2)cc1 | 0 | 0 | 14 | 0 | - | 0 | 0
CC1Cc2ccccc2N1C(=O)CSc1nnc(NC(=O)Cc2cccs2)s1 (stereo unspecified) | 0 | - | 0 | - | 0 | - | -
O=C(NN1C(=O)/C(=C/c2ccc(O)cc2)SC1=S)c1ccccc1O | 0 | 0 | 13.3 | 0 | 0 | 0 | 0
O=C(CSCc1ccccc1)NCc1cnn2ccccc12 | - | - | - | - | 0 | - | -
Cc1noc(NS(=O)(=O)c2ccc(NC(=O)c3oc4ccc(Cl)cc4c3C)cc2)c1C | 0 | 0 | 12.3 | 0 | 0 | 0 | 0
Cc1cc(Cl)ccc1OC(C)C(=O)O (stereo unspecified) | 0 | 0 | 0 | 0 | 0 | 0 | -
COc1ccc(NS(=O)(=O)c2ccc3oc(Nc4ccc5c(c4)OCCO5)nc3c2)cc1 | 0 | 0 | 13.3 | 0 | 0 | 0 | 0
C=Cn1c(C(=O)O)ccc1-c1ccc(CC)cc1 | 0 | 0 | 0 | 0 | 0 | 0 | -
Cc1cc(C)n(C(=O)c2ccc(C)c(Br)c2)n1 | 0 | 0 | 13.9 | 0 | 0 | 0 | 13.4
COc1ccc(C(=O)n2nc(C)cc2C)cc1OC | 0 | 0 | 0 | 0 | 0 | 0 | -
O=C(NCC1(c2cccs2)CCOCC1)c1cc2ccccc2s1 | - | - | - | - | 0 | - | -
COc1ccc(OC)c(Nc2cc(C(=O)NCCCN3CCOCC3)c3ccccc3n2)c1 | 0 | 0 | 0 | 0 | 0 | 0 | -
Cc1nnc(SC(=O)N2c3ccccc3Sc3ccccc32)s1 | 0 | 0 | 23.6 | 0 | 0 | 0 | 38.4
SMILES | PrPC TRFRET | PfHsp40 rescue | SARS 3CLpro inh-1 | Vc quorum ag | PriA SSB inh | PrP 5UTR inh | SARS 3CLpro inh-2
Cc1c(Cl)cccc1S(=O)(=O)N1CCN(Cc2ccsc2)CC1 | - | - | - | - | 0 | - | -
COc1cc(NC(=O)C2CC(c3cccc(Br)c3)=NO2)cc(OC)c1OC (stereo unspecified) | 0 | 0 | 12.6 | 0 | 0 | 0 | 0
COc1ccccc1Nc1ncc([N+](=O)[O-])cc1[N+](=O)[O-] | - | - | - | - | 0 | - | -
CCc1ccc(/C=C2\SC(=S)N(CCCC(=O)NCCCN3CCOCC3)C2=O)cc1 | 0 | - | - | 0 | - | - | -
COCC(=O)N1CCCc2ccc(NS(=O)(=O)Cc3ccc(F)cc3)cc21 | - | - | - | - | 0 | - | -
CCN(c1ccc(OC)cc1)S(=O)(=O)c1nnc(NC(=O)COc2ccc(C)cc2)s1 | - | 0 | 13 | 0 | 0 | 0 | 0
O=C(c1ccc(-c2ccsc2)cc1)N1CCCC(S(=O)(=O)c2ccc(F)cc2)C1 (stereo unspecified) | - | - | - | - | 0 | - | -
CC(=O)Nc1ccc(SCCCC(=O)N2c3ccc(F)cc3CCC2C)nn1 (stereo unspecified) | - | - | - | - | 0 | - | -
Cc1nnc2ccc(OCCNS(=O)(=O)c3ccc(Cl)s3)nn12 | - | - | - | - | 0 | - | -
CN1CCN(C(=O)CN(Cc2ccccc2)S(C)(=O)=O)CC1 | 0 | 0 | 0 | 0 | 0 | 0 | -
COc1cc(OC)c(OC)cc1/C=C1\Oc2cc(OCC(=O)N3Cc4ccccc4C[C@H]3C(=O)O)ccc2C1=O | - | 0 | 12 | 0 | 0 | 0 | 0
O=C(NCCOc1ccc2nnc(-c3cccc(F)c3)n2n1)Nc1ccc(Cl)cc1 | - | - | - | - | 0 | - | -
COc1cccc(NC(=NC(=S)Nc2ccc(C)cc2C)Nc2nc(C)cc(C)n2)c1 | - | - | - | - | 0 | - | -
CC1(C)Cc2c(sc3nc(-c4cc5ccccc5o4)n(N)c(=O)c23)CO1 | 0 | 0 | 13 | 0 | 0 | 0 | 0
N#Cc1c(NC(=S)NC(=O)c2ccccc2)sc2c1CCC2 | 0 | 0 | 21.2 | 0 | 0 | 0 | 0
O=C(NCCOc1ccccc1)c1ccccc1Cl | 0 | 0 | 0 | 0 | 0 | 0 | -
CN(C)S(=O)(=O)c1cccc(NC(=S)N/N=C/c2cc(Br)ccc2O)c1 | 0 | 0 | 15.3 | 0 | - | 0 | 0
COc1ccc(N(C(=O)Cn2nnc3ccccc32)C(C(=O)NCc2ccco2)c2ccc(C)o2)cc1 (stereo unspecified) | 0 | 0 | 21.3 | 0 | 0 | 0 | 26.5
Cc1cccc(C)c1NC(=O)C(=O)NCC(c1ccc2c(c1)CCN2C)N(C)C (stereo unspecified) | - | - | - | - | 0 | - | -
CSc1ccccc1OCc1cc(C(=O)N(C)Cc2cnccn2)no1 | 0 | 0 | 14.2 | 0 | 0 | 0 | 0
CCCC(=O)Oc1ccc2c(C)cc(=O)oc2c1 | 0 | 0 | 17 | 0 | 0 | 0 | 24
O=C(/C=C/c1ccc(Cl)c([N+](=O)[O-])c1)NCc1cccnc1 | 0 | 0 | 18 | 0 | 0 | 0 | 18
O=C(Cn1cccc1)NC1CCC(Oc2ncccn2)CC1 (stereo unspecified) | - | - | - | - | 0 | - | -
COc1cc(C(=O)Nc2ccc(N3CCN(C(=O)c4ccc(C)cc4)CC3)cc2)cc(OC)c1OC | 0 | 0 | 14.2 | 0 | 0 | 0 | 0
COc1ccc(N(C(=O)Cn2nnc3ccccc32)C2(C(=O)NC3CCCC3)CCCCC2)cc1 | 0 | 0 | 30 | 0 | 0 | 0 | 43
Cc1noc(C2CN(CC(=O)Nc3nnc(C)s3)C2)n1 | - | - | - | - | 0 | - | -
CC(=NO)C1CCC2C3CCC4=CC(=NO)CCC4(C)C3C(=O)CC12C (stereo unspecified) | 0 | 0 | - | 0 | 0 | 0 | -
O=[N+]([O-])c1ccc(Cl)c2cccnc12 | 0 | 0 | 0 | 0 | 0 | 0 | -
O=C(O)c1ccccc1NSc1ccccc1[N+](=O)[O-] | 0 | 0 | 0 | 0 | 0 | 0 | -
O=[N+]([O-])/C=C/c1cn(Cc2ccccc2)c2ccccc12 | 0 | 0 | 12.6 | 0 | 0 | 0 | 0
